Results as given in PubChem BioAssay AID624330 (Southern Research Specialized Biocontainment Screening …, 2012).
Several values for one entry are separate records, joined by “and”; a condition that tells them apart may be missing. Equal values may be shown once. The whole screen tested about 340,000 compounds, of which about 2,100 (0.62%) were called active. Not all results are given here. Potency and affinity values are given separately. A number with no mark means an inactive call.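 Rule for the calls: active = first-screen hits whose inhibition reached a set limit at any dose in the follow-up dose series; inconclusive = inhibition above the set first-screen limit but never retested; inactive = the rest.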

target: Rac GTPase-activating protein 1 (Homo sapiens) (UniProt Q9H0H5); experiment: MgcRacGAP GTPase-activating activity inhibitors, confirmation, biochemical, ADP Hunter fluorescence, primary and confirmatory (AID 624330); details: MgcRacGAP-stimulated Rac1 GTP hydrolysis, at 30 µM, active compounds read high, GST-tagged Rac1 F28L mutant substrate;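 note: fluorescence reports GDP produced by GAP-driven GTP hydrolysis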
Sequence (Q9H0H5 whole entry, looked up): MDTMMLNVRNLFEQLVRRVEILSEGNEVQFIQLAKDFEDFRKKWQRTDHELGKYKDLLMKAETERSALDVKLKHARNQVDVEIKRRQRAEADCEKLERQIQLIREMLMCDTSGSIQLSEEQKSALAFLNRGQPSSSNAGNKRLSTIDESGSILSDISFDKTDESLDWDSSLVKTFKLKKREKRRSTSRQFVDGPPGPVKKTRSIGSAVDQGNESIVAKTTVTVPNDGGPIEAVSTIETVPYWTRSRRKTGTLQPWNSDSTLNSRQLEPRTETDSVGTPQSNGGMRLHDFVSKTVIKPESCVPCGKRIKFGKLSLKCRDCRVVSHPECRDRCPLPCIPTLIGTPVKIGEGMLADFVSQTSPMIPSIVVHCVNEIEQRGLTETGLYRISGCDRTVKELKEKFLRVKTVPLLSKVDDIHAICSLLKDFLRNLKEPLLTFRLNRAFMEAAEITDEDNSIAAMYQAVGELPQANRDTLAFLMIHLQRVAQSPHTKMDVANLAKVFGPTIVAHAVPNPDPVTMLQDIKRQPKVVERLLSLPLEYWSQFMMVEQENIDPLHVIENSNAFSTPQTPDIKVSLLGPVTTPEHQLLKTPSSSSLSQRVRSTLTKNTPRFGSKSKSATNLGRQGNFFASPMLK

| Structure (SMILES) | inhibition |
| --- | --- |
| C[C@@H](OC(=O)c1[nH]cnc1C(=O)NCc1ccc(CNC(=O)OC(C)(C)C)cc1)c1ccccc1 | 7.47% |
| COc1ccccc1NC(=O)CCC(=O)OCC(=O)c1ccc(C)c([N+](=O)[O-])c1 | 4.59% |
| Cc1ccc(NC(=O)Cc2nnc(SCC(=O)NC3=NCCS3)n2C)cc1 | 9.68% |
| CC(C)Sc1oc(-c2ccco2)nc1S(=O)(=O)c1ccc(F)cc1 | 9.8% |
| COc1cc2nc(NC(=O)c3ccc(Cl)cc3)sc(=O)c2cc1OC | 12.1% |
| Cc1cccc(OC(C)C(=O)Nc2nc(-c3ccncc3)cs2)c1 (stereo not given) | 5.11% |
| Cc1cccc(Cn2c(N(C)Cc3ccccc3)nc3c2c(=O)[nH]c(=O)n3C)c1 | 10.6% |
| C=CCn1c(Cc2ccc(OCC)cc2)nnc1SCC(N)=O | 4.65% |
| Cc1c(Cl)cccc1NC(=S)N1CCN(Cc2ccccc2)CC1 | 6.91% |
| COc1cc(/C=N/NC(=O)CCC(=O)Nc2ccc(C)cc2)ccc1O | 26.5% |
| O=C(Cc1ccccc1)NN=Cc1ccccc1 | -1.49% |
| Cc1ccc(NC(=O)CCC(=O)N/N=C/c2cccnc2)cc1 | 1.87% |
| COc1cc(/C=N/NC(=O)CCC(=O)Nc2ccc(Br)cc2)ccc1O | 25.9% |
| O=C(CCC(=O)Nc1ccc(F)cc1)N/N=C/c1ccc(Br)cc1 | 3.6% |
| O=C(CCC(=O)Nc1ccc(Br)cc1)N/N=C/c1ccc(F)cc1 | 3.09% |
| Cc1nc(CC(=O)N/N=C/c2ccc(OCC(=O)O)cc2)cs1 | -8.35% |
| O=C(CCC(=O)Nc1ccc(Br)cc1)N/N=C/c1ccc(O)cc1 | 22.7% |
| Cc1ccc(Cl)cc1N1CCN(C(=O)C2CCN(S(=O)(=O)c3cnc[nH]3)CC2)CC1 | -2.49% |
| COc1cc(C(=O)OC(C)C(=O)NC2CCCCC2C)c([N+](=O)[O-])cc1OC (stereo not given) | -4.78% |
| Cc1cccc(C)c1NC(=O)N1CC=CCC1 | 8.07% |
| CCc1c(C)nc(N2CCN(c3ccccc3)CC2)[nH]c1=O | -0.57% |
| Cc1cc(=O)[nH]c2c1c(-c1ccccc1)nn2C | 4.24% |
| O=C1CN(C(=O)c2ccc(F)cc2)c2ccccc2N1 | 12.4% |
| CC(=O)Nc1cccc(NC(=O)c2csc(C)c2)c1 | 8.66% |

| Structure (SMILES) | inhibition |
| --- | --- |
| O=C(O)c1ccc(N2CCCCC2)cc1O | 10.7% |
| COC(=O)[C@@]1(C)[C@H]2C(=O)N(C)C(=O)[C@H]2[C@H]2CN(C)C(=NC3CCCCC3)N21 | 9.12% |
| N#Cc1cnn(-c2nc3sc4c(c3c(=O)[nH]2)CCCC4)c1N | 11.7% |
| CN1C(=O)CCS(=O)(=O)C1c1ccc(Cl)c(Cl)c1 (stereo not given) | 8.53% |
| COc1ccc(NC(=O)CSc2nc3c(c(=O)n(C)c(=O)n3C)n2C)c(OC)c1 | 4.73% |
| O=C(CC(=O)Nc1cccc(Cl)c1)N/N=C\c1ccccc1 | 1.72% |
| CCOc1ccc(/C=N/NC(=O)CC(=O)Nc2ccc(Cl)c(Cl)c2)cc1 | 4.45% |
| CC(C)(C)OC(=O)N1CCC(C(=O)N[C@@H](Cc2ccccc2)C(=O)O)CC1 | 4.57% |
| CCC(CC)C(=O)c1c[nH]c(C(=O)O)c1 | 6.73% |
| Cc1[nH]c2ccccc2c1-c1csc(NC(=O)CSCC(=O)O)n1 | 19.6% |
| Cc1[nH]c2ccccc2c1-c1csc(NC(=O)CN2CCOCC2)n1 | 25.6% |
| CCOc1ccc(NC(=O)c2ccc(F)c(S(=O)(=O)N3CCCC3)c2)cc1 | 10.8% |
| N#Cc1ccc2c(=O)n(-c3ccccc3)sc2c1 | 22.6% |
| O=C(c1sc2cc(F)ccc2c1Cl)N1CCN(c2ccccc2)CC1 | -1.95% |
| COc1ccc(N2C(=O)C(F)(F)C2c2cccc(F)c2)cc1 (stereo not given) | 5.49% |
| CC(=O)Nc1ccc2c(=O)n(-c3ccccc3)sc2c1 | 23.5% |
| COc1ccc(Oc2c(Cl)cnn(-c3ccc(F)cc3)c2=O)cc1 | 4.49% |
| O=c1[nH]n(-c2ccccc2Cl)c(=O)c2ccccc12 | 4.42% |
| CC(=O)Nc1ccc(-n2c(=O)c3ccccc3c3ccccc3c2=O)cc1 | 8.38% |
| O=c1nc(-c2ccccc2Cl)c2cc(F)ccc2[nH]1 | 9.68% |
| Cc1cccc(CSC2=NCCN2C(=O)c2ccc(S(=O)(=O)N(C)C)cc2)c1 | 4.49% |
| CCOC(=O)CNC(=O)Cn1cnc2c(nnn2-c2ccc(C)cc2)c1=O | 1.26% |
| COCCOCC(O)CN1CCN(c2ccc(C)cc2)CC1 (stereo not given) | 24.5% |
| C[C@@H]1CN([C@@H](C)CO)C(=O)CCCn2nncc2CO[C@H]1CN(C)C(=O)OCc1ccccc1 | 7.03% |

| Structure (SMILES) | inhibition |
| --- | --- |
| CN1CCN(S(=O)(=O)c2cccc(C(=O)N(C)CC(=O)Nc3ccc(F)c(F)c3F)c2)CC1 | 9.79% |
| Cc1ccc2nc(SCC(=O)NCc3ccc(F)cc3)nc(=O)n2c1 | 6.12% |
| Cc1ccc(C(=O)Nc2ccc(N3CCOCC3)cc2)cc1S(=O)(=O)N1CCCCC1 | 3.29% |
| O=c1c2cc(F)ccc2sn1-c1ccc(F)cc1 | 30.6% |
| O=c1c2cc(C(F)(F)F)ccc2sn1-c1ccccc1 | 24.6% |
| OCCOCCN1CCN(C2=Nc3ccccc3Sc3ccccc32)CC1 | -0.15% and -4.72% |
| OCCOCCN1CCN(C(=S)Nc2ccccc2)CC1 | 6.01% |
| COC(=O)C1CCN(Cc2cn(Cc3ccccc3)nc2-c2cc3ccccc3o2)CC1 | 13.5% |
| COCCNC(=O)C(OC(=O)c1nsc(Cl)c1Cl)C(C)C (stereo not given) | 10.9% |
| CCCN(CC(=O)Nc1cc(Cl)ccc1Cl)C(=O)c1ccc(N2CCCC2=O)cc1 | 3.44% |
| COc1cc(/C=N/NC(=O)c2cc(-c3cccc(Br)c3)nc3ccccc23)cc(OC)c1O | 13.9% |
| O=C1NC(=O)C(=Cc2ccc(Cl)cc2Cl)S1 | 7.66% |
| O=C1NC(=S)SC1=Cc1ccc(F)cc1 | 15.8% |
| O=C1NC(=S)SC1=Cc1ccc(Cl)cc1 | 8.39% |
| Cc1cc(/C=C2\SC(=S)NC2=O)c(C)n1C | 26.3% |
| O=C1NC(=S)SC1=Cc1cc(Br)ccc1O | 16.8% |
| Cc1nn(C)cc1/C=C1\SC(=S)NC1=O | -1.15% |
| Cc1cccc(NC(=O)CN2C(=O)NC(C)(c3ccc4c(c3)OCO4)C2=O)c1 (stereo not given) | 3.23% |
| O=C(CSc1ncn[nH]1)N1CCN(c2nnc(-c3ccccc3)c3ccccc23)CC1 | 11.7% |
| Cc1cc(C)nc(N/N=C/C2=C(N3CCOCC3)C(=C/c3ccccc3)/CC2)n1 | 9.21% |
| COc1ccc(N=C2C(=O)N3c4c(cccc42)C(C)=CC3(C)C)cc1 | 13.7% |
| C=CCN(Cc1nc(-c2ccc(OC)cc2)no1)C(=O)c1ccc2c(c1)OCO2 | 2.96% |
| CCN(CC)c1ccc(/C=N/N2CCN(Cc3ccccc3Cl)CC2)cc1 | -3.36% |
| Cn1cccc1/C=N/N1CCN(Cc2cccc3ccccc23)CC1 | 25.4% |

| Structure (SMILES) | inhibition |
| --- | --- |
| Clc1ccc(/C=N/N2CCN(Cc3ccccc3Cl)CC2)cc1 | 12% |
| Cn1cccc1/C=N/N1CCN(Cc2ccccc2)CC1 | 23% |
| Cc1ccc(NC(=S)NCc2ccc3c(c2)cc(C)n3C)c(C)c1 | 9.16% |
| O=C(COC(=O)c1ccc(O)cc1)Nc1cccc(S(=O)(=O)N2CCCCC2)c1 | 5.81% |
| C=C(C)c1ccc(C(C)(C)NC(=O)N(Cc2ccccc2)Cc2ccco2)cc1 | 0.01% |
| C/C(=C/c1oc2ccc(O)cc2c1[N+](=O)[O-])N(C)C | 14.9% |
| CC(=O)Oc1ccc2oc(/C=C/N(C)C)c([N+](=O)[O-])c2c1 | 16.9% |
| O=S1(=O)N=C(Nc2ccc(N3CCOCC3)cc2)c2ccccc21 | 2.07% |
| CCN(CC)S(=O)(=O)c1ccc(NC2=NS(=O)(=O)c3ccccc32)cc1 | 1.99% |
| CC1(C)CC(=O)C=C(Nc2ccc(F)cc2)C1 | -10% |
| CC(=O)Nc1ccc(NC2=CC(=O)CC(C)(C)C2)cc1 | 7.91% |
| N#CCc1ccc(Oc2ccc([N+](=O)[O-])cn2)cc1 | 5.55% |
| Cc1oc(-c2ccccc2)nc1C(=O)OCC(=O)NCc1ccc(Cl)cc1 | -0.87% |
| CCCCn1c(N)c(N(CC(C)C)C(=O)c2ccc(Cl)c(S(=O)(=O)N3CCCC3)c2)c(=O)[nH]c1=O | 5.8% |
| COc1cccc(CN2CCCC(C(=O)N3CCCCC3)C2)c1 (stereo not given) | 22.1% |
| O=C(C1CCCN(Cc2ccc(Cl)cc2)C1)N1CCCCC1 (stereo not given) | 24.9% |
| COc1ccc(CN2CCCC(C(=O)N(C)Cc3ccccc3)C2)cc1OC (stereo not given) | 27.7% |
| CN(Cc1ccccc1)C(=O)C1CCCN(Cc2cccc(Cl)c2)C1 (stereo not given) | 3.69% |
| O=C(C1CCCN(Cc2ccccc2)C1)N1CCCCC1 (stereo not given) | 21.6% |
| COc1ccc(CN2CCCC(C(=O)N3CCCCC3)C2)cc1 (stereo not given) | 26.1% |
| O=C(NNC(=O)c1cc2ccccc2o1)c1ccncc1 | 3.59% |
| Cc1cc(C[n+]2ccsc2N)c2ncccc2c1 | 4.36% |
| NC(=O)CC(NC(=O)c1ccc(Br)cc1)c1ccc(N2CCN(c3ccccn3)CC2)c([N+](=O)[O-])c1 (stereo not given) | 4.07% |
